The text below walks through data of PubChem BioAssay (NCATS).

Values joined by “and” are separate entries in the source; they are usually repeats but may differ in a detail not shown here. Equal entries are not always repeated. Inconclusive results are not listed. A number with no mark means an inactive call. Active and inactive are the calls of the source. Calls follow the shape of the dose curve; as a rule, active = well fitted cell-killing curve with a large enough effect; inconclusive = small, poorly fitted or top-dose-only effect; inactive = no such curve, though single readings can be large or run the other way.
Potency is read from the fitted curve at half-maximal effect.

A short description of the assay: qHTS of pediatric cancer cell lines to identify multiple opportunities for drug repurposing: Primary screen for OHS-50 cells (AID 1347103). Also: nearly all actives have a fitted effect of over 40% in size.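 As to activity change, negative = cytotoxic: plate controls were DMSO neutral control for no effect and bortezomib positive control for full effect.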 As to conditions: OHS-50 osteosarcoma viability, CellTiter-Glo luminescence, 48 h; series mostly up to 57.3 µM; activity change, negative = cytotoxic: at the top concentration. The gist of the method: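 Cells (500-1,000/well) rested 5 h, then received compounds for 48 h; metabolically active cells were measured by CellTiter-Glo luminescence. Final concentrations spanned up to 46 µM (MIPE, 11-point) or 0.59 nM-46 µM (NPC, 8-point) in primary screens, 11-point in follow-ups.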
On the technique in general: Quantitative high-throughput screening tests each substance at several concentrations.
Regarding `CC(=O)OC1(c2ccccc2)CCN(CCc2ccccc2)CC1`, the Potency is 32.4 µM (active).
Consider `CCNc1nc(Cl)nc(NCC)n1`, for which the “activity change, negative = cytotoxic” value is 8.93%.
As for `COc1ccc(C(=O)N2CCCC2=O)cc1`, the Potency result is “inactive”.
With `CNC(C)Cc1ccc2c(c1)OCO2` (stereo not given), the “activity change, negative = cytotoxic” value is -8.1% [at 116 µM].
On the same count and under the same terms, the figure for `ClCc1cccc(Cl)c1` is 16.2%.
The same measure, in the same setting: the figure for `COP(=S)(OC)Oc1ccc(Sc2ccc(OP(=S)(OC)OC)cc2)cc1` is 4.76%.
On the same count and under the same terms, the figure for `CN1C(=O)[C@@H](NC(=O)c2cc3ccccc3[nH]2)N=C(c2ccccc2)c2ccccc21` is 6.13%.
Turning to `CC(CC(C#N)(c1ccccc1)c1ccccc1)N(C)C` (stereo not given), the Potency is 28.2 µM (active).
Still for that read-out and setting: the figure for `Cc1nnc2n1-c1sc(CCc3ccc(CC(C)C)cc3)cc1C(c1ccccc1Cl)=NC2C` (stereo not given) is 21.9 µM (active); for `C[C@@H]1C[C@@H]([C@H](O)CC2CC(=O)NC(=O)C2)C(=O)[C@@H](C)C1` it is 276 nM (active) and 137 nM (active).
Consider `CC(C)C(Br)C(=O)NC(N)=O` (stereo not given), for which the “activity change, negative = cytotoxic” value is 4.22%.
Turning to `CCS(=O)(=O)C(C)(C)S(=O)(=O)CC`, the “activity change, negative = cytotoxic” value was -10.9%.
As to `NCc1cccnc1`, the “activity change, negative = cytotoxic” value is -12.6%.
Still for that read-out and setting: then `CC(C)(O)C(Cl)(Cl)Cl`, with 5.72%; and `CC1N=C(N)OC1c1ccccc1` (stereo not given), with -19.5% [at 116 µM].
With `CCCCCCCCCCCC[N+](C)(C)CCOc1ccccc1`, the Potency was 4.9 µM (active).
Take `CC[C@H](O)C(C[C@H](C)N(C)C)(c1ccccc1)c1ccccc1`: the “activity change, negative = cytotoxic” value is -15.9% [at 116 µM].
`Oc1ccc2[nH]cc(CCCCN3CC=C(c4ccccc4)CC3)c2c1`: the Potency was 27.6 µM (active).
`CCO[C@H]1O[C@@H]2OC3(C)CC[C@H]4[C@H](C)CC[C@@H]([C@H]1C)[C@@]24OO3`: the Potency is 13.8 µM (active).
`COP(=O)(OC)OC=C(Cl)Cl`: the “activity change, negative = cytotoxic” value is 6.94%.
